AMA1 RON2 block: inhibitors of Plasmodium falciparum AMA1-RON2 interaction. AlphaScreen AMA1-biotinylated RON2 peptide binding. Potency, µM (highest dose often 58.2 µM), actives largely listed as inhibitors. 0.2% of 360,000 active; also: nearly all actives have a fitted effect of over 45% in size
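AMA1 (3D7) with his tag at 25 nM final met compounds first, then biotinylated RON2 peptide at 25 nM; detection used donor plus acceptor beads, 10 µg/mL apiece, read by AlphaScreen after 30 min at room temperature.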
HCV inhibitor: inhibitors of hepatitis C virus infection; Huh7.5.1 HCVcc-Cre infection, luciferase reporter, 44 h; Potency, µM (highest dose often 41.8 µM), most hits filed as inhibitors; 3.4% of 340,000 active
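Cells seeded at 1,000/well and cultured 4 h, then compounds added followed by HCVcc-Cre virus (~0.5 moi). After 44 h further culture, luciferase substrate was added, plates held 15 min at room temperature, and luminescence read for 15 sec.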
Pf growth 48h: inhibits P. falciparum growth in the first generation, 48 h. 5.9% of 310,000 active. Potency, µM (top dose mostly 28.7 µM), usual class: inhibitors. AID 504832. P. falciparum luciferase growth in erythrocytes, 48 h
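In quantitative HTS format, infected erythrocytes bearing luciferase-reporter parasites were treated for a single generation at 37 C. Luminescence after adding detection reagent served as the growth measure.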
Cycloheximide cs: counter-screen for Shiga toxin inhibitors: cycloheximide protein synthesis inhibition | AID 2314 | 12% of 300,000 active | max response, % | cell reporter, cycloheximide protein synthesis inhibition counterscreen; in the data active = max response mostly above about 13%, no sharp cut-off; inactive = mostly below about 14%; also: read at 38.3 µM for the half of the compounds with a filed dose
Pf growth 96h: P. falciparum growth inhibition at 96 hour, primary screen for plastid delayed-death inhibitors. 6.9% of 320,000 active. P. falciparum luciferase reporter growth, 96 h. AID 504834. Potency, µM (titrated, usually from 28.7 µM), actives largely listed as inhibitors
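Delayed-death screen, second-generation endpoint: infected erythrocytes, 2% hematocrit, 0.05% parasitemia final; 96 hours at 37 C, 5% CO2; luciferase detection reagent; luminescence decrease equals reduced growth.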
Shiga toxin inh: inhibitors of Shiga toxin in Vero cells; AID 2315; inhibition, % at 38.7 µM; Vero cells, Shiga toxin protein synthesis inhibition reporter; 9.2% of 290,000 active; in the data active = inhibition mostly above about 28%, no sharp cut-off; inactive = mostly below about 43%
Of the large screens only hits and unclear results are named; the others gave an inactive call; ! = not confirmed by another sample. Rows were chosen to be rich in hits. Some 21% of all compounds tested hit in one or more screens of this group. Unless noted, calls follow the shape of the dose curve; as a rule, active = well fitted curve in the direction sought with a large enough effect; inconclusive = small, poorly fitted or top-dose-only effect, or another doubt; inactive = no such curve, though single readings can be large; an effect the other way counts as inactive or inconclusive.

COc1ccc(C(=O)Nc2nc3ccccc3[nH]2)cc1S(=O)(=O)N1CCOCC1	none
O=C1C=CC(=O)C(Cl)=C1	none (no result: AMA1 RON2 block, HCV inhibitor, Pf growth 48h, Pf growth 96h)
O=C(Nc1ccc2oc(-c3ccncc3)nc2c1)c1ccc(F)cc1	HCV inhibitor 22µM
CCC(=O)NCCc1nc2cc(NC(=O)c3ccc(OC)cc3)ccc2n1C	Cycloheximide cs 25 (no result: Pf growth 96h)
Cc1ccc(SCC(=O)OC(C)C(=O)NCc2ccccc2)cc1 (centres undefined)	Pf growth 96h inconclusive (no result: Cycloheximide cs, Shiga toxin inh)
CCCOc1ccc(-c2nnc(-c3cccs3)o2)cc1	Cycloheximide cs 51.3, Pf growth 96h inconclusive, Shiga toxin inh 106.5
O=S(=O)(Nc1nc2ccccc2nc1Nc1cccc(S(=O)(=O)N2CCCCC2)c1)c1ccccc1	HCV inhibitor inconclusive, Pf growth 48h 8.3µM, Pf growth 96h 2.1µM
COc1ccc(N=C2C(=Nc3ccc(OC)cc3)N(c3ccc(OC)cc3)C(=S)N2C(=O)c2ccc(OC)cc2)cc1	Pf growth 48h inconclusive, Cycloheximide cs 14, Shiga toxin inh 42
CC1CCN(c2ccc(C(=O)NCCc3ccccc3)cn2)CC1	Cycloheximide cs 27, Shiga toxin inh 99
C=CCSc1nnc(-c2ccc([N+](=O)[O-])cc2)o1	Cycloheximide cs 19
COc1ccc(CNC(=O)c2nccnc2CO)cc1	Pf growth 96h 8.3µM
O=[N+]([O-])c1ccc(Nc2cccc(F)c2)nc1	HCV inhibitor inconclusive
CN1C(=O)c2ccc(NC(=O)CSc3ccccc3)cc2C1=O	Cycloheximide cs 28
CCCCC(CC)CN=C(N)NC(N)=NCCCCCCN=C(N)NC(N)=NCC(CC)CCCC (centres undefined)	HCV inhibitor inconclusive, Pf growth 48h 0.23µM, Pf growth 96h 0.066µM! (no result: Cycloheximide cs, Shiga toxin inh)
Nc1nc(N)nc(-c2ccccc2-c2nc(N)nc(N)n2)n1	none
CCCCCN(C(=O)CCC(=O)OCC(=O)c1ccc(C(C)CC)cc1)c1c(N)n(CCCC)c(=O)[nH]c1=O (centres undefined)	HCV inhibitor inconclusive, Pf growth 48h 10.4µM, Pf growth 96h inconclusive (no result: Cycloheximide cs, Shiga toxin inh)
O=C1CSC(=S)N1c1cccc(O)c1	none
CCOC(=O)N1CCC(Nc2c(-c3ccc(C)c(C)c3)c(=O)c2=O)CC1	Pf growth 96h 0.522µM
Cc1ccc(OCC(=O)N2CCCCCCC2)cc1	Cycloheximide cs 16, Pf growth 96h inconclusive
C[C@@H]1O[C@@H](O[C@@H]2[C@@H](O)[C@H](OCCc3ccc(O)c(O)c3)O[C@H](CO)[C@H]2OC(=O)/C=C/c2ccc(O)c(O)c2)[C@H](O)[C@H](O)[C@H]1O	AMA1 RON2 block inconclusive (no result: Pf growth 48h, Cycloheximide cs, Pf growth 96h, Shiga toxin inh)
Cn1cc(/C=N/n2cnc3scc(-c4ccccc4)c3c2=O)c2ccccc21	HCV inhibitor 6.31µM, Pf growth 96h 3.29µM
S=c1[nH]c(-c2ccccc2)cn1/N=C/c1ccc(Br)cc1	Pf growth 48h inconclusive, Cycloheximide cs 20, Pf growth 96h inconclusive
O=C(N/N=C/c1cccc(O)c1)c1cc(-c2ccccc2)nc2ccccc12	none
N/C(Cc1ccc([N+](=O)[O-])cc1)=N\OC(=O)Cc1ccccc1	none
FC(F)(F)c1ccc(NC2=NCCCS2)cc1	Cycloheximide cs 30, Shiga toxin inh 43
CCn1c(Cn2nnc(-c3ccccc3)n2)nnc1SCC(=O)Nc1ccc(C(C)=O)cc1	HCV inhibitor inconclusive, Pf growth 48h inconclusive, Cycloheximide cs 44, Pf growth 96h inconclusive, Shiga toxin inh 57
CC(=O)N1CCN(C2=Nc3cccc4cccc2c34)CC1	HCV inhibitor 11µM (no result: Pf growth 48h, Pf growth 96h)
CC(C)Oc1ccc(S(=O)(=O)N2CCOCC2)cc1NC(=O)Cc1c(F)cccc1Cl	HCV inhibitor inconclusive, Pf growth 48h inconclusive, Pf growth 96h inconclusive (no result: Cycloheximide cs, Shiga toxin inh)
N#Cc1cnn2c(=O)[nH]cnc12	none (no result: HCV inhibitor, Pf growth 48h, Cycloheximide cs, Pf growth 96h, Shiga toxin inh)
CCC1CCCCN1c1cc(C)nc2cc(-c3cccc(C)c3)nn12 (centres undefined)	HCV inhibitor inconclusive, Pf growth 48h inconclusive (no result: Pf growth 96h)
O=c1[nH]c2ccccc2[n+]([O-])c1-c1ccccc1	none
Cc1ccccc1-c1cnc(C(O)c2c(C)ccc3ccccc23)[nH]1 (centres undefined)	none (no result: HCV inhibitor, Pf growth 48h, Cycloheximide cs, Pf growth 96h, Shiga toxin inh)
COc1ccc(NC(=O)c2ccccc2OCc2ccc(F)cc2)c(OC)c1	HCV inhibitor inconclusive, Pf growth 48h inconclusive, Pf growth 96h inconclusive
CC(C)C[C@H](NC(=O)CNC(=O)[C@H](C)NC(=O)[C@H](CC(C)C)NC(=O)[C@H](CCCNC(=N)N)NC(=O)[C@H](Cc1cnc[nH]1)NC(=O)[C@@H](NC(=O)[C@@H](NC(=O)[C@@H]1CSSC[C@H](NC(=O)[C@@H](N)CO)C(=O)N[C@@H](CC(N)=O)C(=O)N[C@@H]([C@@H](C)O)C(=O)N[C@@H](C)C(=O)N[C@@H]([C@@H](C)O)C(=O)N1)C(C)C)[C@@H](C)O)C(=O)N[C@@H](CC(C)C)C(=O)N[C@@H](CO)C(=O)N[C@@H](CCCNC(=N)N)C(=O)N[C@@H](CO)C(=O)NCC(=O)NCC(=O)N[C@H](C(=O)N[C@H](C(=O)N[C@@H](CCCCN)C(=O)N[C@@H](CC(=O)O)C(=O)N[C@@H](CC(N)=O)C(=O)N[C@@H](Cc1ccccc1)C(=O)N[C@H](C(=O)N1CCC[C@H]1C(=O)N[C@H](C(=O)N[C@@H](CC(N)=O)C(=O)N[C@H](C(=O)NCC(=O)N[C@@H](CO)C(=O)N[C@@H](CCCCN)C(=O)N[C@@H](C)C(=O)N[C@@H](Cc1ccccc1)C(N)=O)C(C)C)[C@@H](C)O)C(C)C)C(C)C)C(C)C	none (no result: AMA1 RON2 block, HCV inhibitor, Pf growth 48h, Pf growth 96h)
CSc1ncccc1C(=O)N1CCCC(CCC(=O)NCc2ccc(F)c(F)c2)C1 (centres undefined)	Pf growth 48h inconclusive, Pf growth 96h inconclusive
O=S(=O)(Nc1cccc(-c2nc3cccnc3s2)c1)c1ccc2c(c1)CCCC2	none
COc1ccc(S(=O)(=O)N(C)CC(=O)N2CCN(c3ccc(F)cc3)CC2)cc1OC	none (no result: Pf growth 96h)
O=C(COc1ccc(F)cc1)N1CCc2ccccc2C1	Cycloheximide cs 32
CCOc1ccc(NCc2nnc(SCC(=O)Nc3cc(C)on3)n2-c2ccc(OC)cc2)cc1	Pf growth 48h 13.1µM, Pf growth 96h inconclusive
CC(Sc1nn(-c2ccccc2)c(=S)s1)C(=O)NCC1CCCO1 (centres undefined)	Pf growth 48h 9.3µM, Pf growth 96h 13µM (no result: Cycloheximide cs, Shiga toxin inh)
O=c1c2ccccc2nc(-c2cccc(Cl)c2)n1O	none
Cc1cc(C(=O)N/N=C/c2ccccn2)n[nH]1	Cycloheximide cs 18
CCN(CC)CCN(C(=O)c1ccc2c(c1)OCCO2)c1nc2c(Cl)cccc2s1	HCV inhibitor inconclusive, Pf growth 48h inconclusive, Pf growth 96h inconclusive
Cc1ccc(C2/C(=C(/O)c3cnn(-c4ccccc4)c3C)C(=O)C(=O)N2CCCN2CCOCC2)o1 (centres undefined)	Cycloheximide cs 34, Shiga toxin inh 54 (no result: AMA1 RON2 block, HCV inhibitor)
O=C(CSc1nnc(CCCN2C(=O)c3cccc4cccc(c34)C2=O)n1-c1ccccc1)NCCCN1CCOCC1	Pf growth 48h 9.3µM
CCOc1ccccc1C(=O)Nc1ccc(S(=O)(=O)Nc2nccc(C)n2)cc1	Pf growth 96h 13µM
O=C(Cc1ccccc1F)NNC(=O)c1ccncc1	none
Cc1ccc(-c2csc(NCCn3c(-c4ccncc4)nc4ccccc43)n2)cc1	HCV inhibitor inconclusive
CC1(C(=O)NS(=O)(=O)c2ccc(Cl)cc2)CCN1C(=O)C1CC1 (centres undefined)	none (no result: HCV inhibitor, Pf growth 48h, Cycloheximide cs, Pf growth 96h, Shiga toxin inh)
O=C(Nc1ccc2oc(-c3ccncc3)nc2c1)c1ccc2c(c1)OCO2	none
CCN(CC)CCn1c(=S)[nH]c2ccc(Br)cc2c1=O	none
O=c1cc(-c2cccc(-c3ccc(C(F)(F)F)cc3)c2)c2cc3c(cc2o1)OCO3	none (no result: AMA1 RON2 block, HCV inhibitor, Pf growth 48h, Pf growth 96h)
Cc1cc(O)c2c(c1O)C(=O)[C@]13C(=C2O)C(=O)[C@@H]2[C@@H](O)[C@H]1[C@@H]1[C@H](O)[C@H]3C(=O)C3=C(O)c4c(O)cc(C)c(O)c4C(=O)[C@]312	HCV inhibitor 5µM (no result: Pf growth 48h, Cycloheximide cs, Pf growth 96h, Shiga toxin inh)
O=C(CN1CCCCC1)Nc1nnc(-c2ccccc2)s1	Cycloheximide cs 20.0, Shiga toxin inh 71.8
C/C(=N/NS(=O)(=O)c1ccc(Br)cc1)c1cccc(NC(=O)C2CC2)c1	none (no result: HCV inhibitor, Pf growth 48h, Cycloheximide cs, Pf growth 96h, Shiga toxin inh)
CCC(C(=O)NC(C)(C)C)N(Cc1ccco1)C(=O)CNS(=O)(=O)c1ccc(OC)cc1 (centres undefined)	none
Cc1ccc(CNC(C)c2ccccc2)cc1 (centres undefined)	none
CCCCCCCCN1C(=O)[C@H](CC(=O)NCc2cccc(C(F)(F)F)c2)C[C@@]2(C(=O)OCC)CCCC=C12	none (no result: HCV inhibitor, Pf growth 48h, Cycloheximide cs, Pf growth 96h, Shiga toxin inh)

Source: PubChem
